Source: PubChem BioAssay
Compounds with a hit are over-represented: about 11% of the library has one in this group of screens.
Pf growth 48h: Primary qHTS for delayed death inhibitors of the malarial parasite plastid, 48 hour incubation. P. falciparum luciferase growth in erythrocytes, 48 h. Potency, µM (highest dose often 28.7 µM), for the others: at the top dose activity change, negative = inhibition, usual class: inhibitors. actives 5.9% (n = 310,000). AID 504832, 2011
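Luminescence readout; reporter = integrated firefly luciferase in P. falciparum. RBC culture at 2% hematocrit, 0.1% parasitemia final, 37 C/5% CO2; decreased signal taken as growth inhibition.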
AmpC detergent: qHTS Inhibitors of AmpC Beta-Lactamase (assay with detergent); P00811; AmpC hydrolysis of nitrocefin, absorbance 480 nm, 0.01% Triton; actives 0.041% (n = 370,000); Potency, µM (series often up to 114 µM), for the others: at the highest dose activity change, negative = inhibition, hits mostly inhibitors;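 note: 0% = no-compound wells and -100% = no-enzyme wells; nearly all actives have a fitted effect of over 25% in size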
Target sequence (P00811 whole entry, looked up): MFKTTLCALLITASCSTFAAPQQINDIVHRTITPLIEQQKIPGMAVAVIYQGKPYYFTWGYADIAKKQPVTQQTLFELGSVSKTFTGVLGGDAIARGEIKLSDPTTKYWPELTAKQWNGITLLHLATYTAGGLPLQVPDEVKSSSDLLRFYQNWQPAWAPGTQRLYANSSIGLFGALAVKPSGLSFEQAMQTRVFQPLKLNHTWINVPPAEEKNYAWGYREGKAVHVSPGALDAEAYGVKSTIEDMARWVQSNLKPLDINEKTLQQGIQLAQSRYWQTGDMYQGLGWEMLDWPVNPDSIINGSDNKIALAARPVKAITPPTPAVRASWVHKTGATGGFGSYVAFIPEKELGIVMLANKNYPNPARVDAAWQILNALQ
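20 mM phosphate pH 7.0 + 0.01% (detergent screen) or 0.0001% Triton X-100; 5.3 nM AmpC reagent; cpd preinc 15 min RT; nitrocefin (800 uM stock) to start; A480 q20 s × 4 min; Activity was normalised to no-enzyme and no-compound control wells.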
AmpC inh no detg: qHTS Inhibitors of AmpC Beta-Lactamase (assay without detergent); P00811; AmpC nitrocefin hydrolysis, absorbance 480 nm, 0.0001% Triton; Potency, µM (highest dose often 57.1 µM), for inactives: top-dose activity change, negative = inhibition, hits mostly inhibitors; actives 0.52% (n = 330,000); AID 485341, 2010;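 note: plate controls were no compound for no effect and no enzyme for full effect; nearly all actives have a fitted effect of over 20% in size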
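AmpC (5.3 nM in the dispensed reagent) in 20 mM phosphate pH 7.0 with 0.01% (detergent screen) or 0.0001% Triton X-100 was preincubated with compounds for 15 min at room temperature. Nitrocefin was then added from an 800 uM solution, and hydrolysis was followed at 480 nm.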
HCV inhibitor: qHTS Assay for Inhibitors of Hepatitis C Virus (HCV); Huh7.5.1 HCVcc-Cre infection, luciferase reporter, 44 h; Potency, µM (top dose mostly 41.8 µM), for the others: at the top dose activity change, negative = inhibition, usual class: inhibitors; actives 3.4% (n = 340,000)
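Compounds are dispensed onto cells plated 4 h earlier at 1,000 per well, with HCVcc-Cre virus (about 0.5 moi) added next. Following 44 h of culture, luminescent signal is measured for 15 sec after 15 min with substrate at room temperature.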
Pf growth 96h: Primary qHTS for delayed death inhibitors of the malarial parasite plastid, 96 hour incubation; P. falciparum luciferase reporter growth, 96 h; Potency, µM (top dose mostly 28.7 µM), for inactives: at the highest dose activity change, negative = inhibition, usual class: inhibitors; actives 6.9% (n = 320,000); AID 504834, 2011
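Two parasite generations (96 h, 37 C, 5% CO2) of compound exposure in infected erythrocytes (0.05% parasitemia, 2% hematocrit). Luciferase-reporter P. falciparum; decreased luminescence indicates inhibited growth, aimed at apicoplast-acting delayed death.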
AMA1-RON2 inh: qHTS for Inhibitors of AMA1-RON; Towards Development of Antimalarial Drug Lead: Primary Screen; AlphaScreen AMA1-biotinylated RON2 peptide binding; Potency, µM (highest dose often 58.2 µM), without a hit: top-dose activity change, negative = inhibition, most hits filed as inhibitors; actives 0.2% (n = 360,000);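 note: 0% = vehicle wells and -100% = peptide control; nearly all actives have a fitted effect of over 45% in size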
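AMA1 (3D7) with his tag at 25 nM final met compounds first, then biotinylated RON2 peptide at 25 nM; detection used donor plus acceptor beads, 10 µg/mL apiece, read by AlphaScreen after 30 min at room temperature.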
Numbers without * were called inactive; [ ] = remark or other dose. Calls come from the whole dose curve; as a rule, active = well fitted curve in the direction sought with a large enough effect; inconclusive = small, poorly fitted or top-dose-only effect, or another doubt; inactive = no such curve, though single readings can be large; an effect the other way counts as inactive or inconclusive. Unless noted, % is set by controls: 0 for no effect and ±100 for the full control effect; potency is the fitted concentration of half-maximal effect.

`Cn1c(=O)c2c(nc(CN3CCN(c4ccccc4)CC3)n2Cc2ccccc2Cl)n(C)c1=O` gave Pf growth 48h 6.57µM*, AmpC detergent inconclusive, AmpC inh no detg 17.5%, HCV inhibitor -3.0%, Pf growth 96h inconclusive and AMA1-RON2 inh -16.7%.
`Cc1nn(-c2ccccc2)c2sc(C(=O)Nc3cccc(O)c3)cc12` gave AmpC detergent 10.5%.
CCCCNC(=O)Cn1c(=O)c2c(ncn2CC)n(Cc2ccccc2)c1=O was read as Pf growth 48h -2.4%, AmpC detergent -1.6%, AmpC inh no detg -9.0%, HCV inhibitor -2.9%, Pf growth 96h 13.1µM* and AMA1-RON2 inh 3.8%.
Screening COc1cccc(-c2cc(C(=O)Nn3cnnc3)c3ccccc3n2)c1 returned Pf growth 48h -3.1%, AmpC detergent -15.4%, AmpC inh no detg -14.3%, HCV inhibitor 4.2%, Pf growth 96h inconclusive and AMA1-RON2 inh -3.8%.
`CCNC(=S)N/N=C(\C)c1ccc2ccccc2c1` gave Pf growth 48h inconclusive, AmpC detergent -4.6%, AmpC inh no detg -36.7% and Pf growth 96h 0.0%.
Screening CN(c1ccccc1)S(=O)(=O)c1ccc(C(=O)Nc2nnc(C3CC3)o2)cc1 returned Pf growth 48h 11.7µM*, AmpC detergent -0.6%, AmpC inh no detg -33.0%, HCV inhibitor 10.6%, Pf growth 96h 5.22µM* and AMA1-RON2 inh 107.2%.
For CCOc1cc(C(=O)Nc2ccc3c(c2)OCO3)ccc1OC(F)F the results were Pf growth 48h 45.9%, AmpC detergent 0.0%, AmpC inh no detg -5.3%, HCV inhibitor inconclusive, Pf growth 96h 9.28µM* and AMA1-RON2 inh -3.3%.
Cc1cccc(-c2nc(Cn3c(=O)cc(-c4ccccc4)c4c(C)nn(C)c43)c(C)o2)c1 was read as AmpC detergent 17.5%.
COc1ccc(Cl)cc1NC(=O)CCNS(=O)(=O)c1cccc2nonc12 was read as Pf growth 48h 26.8%, AmpC detergent inconclusive, AmpC inh no detg -16.5%, HCV inhibitor -12.8%, Pf growth 96h 10.4µM* and AMA1-RON2 inh -2.3%.
`c1ccc(CNc2nc(NCc3ccccc3)c3ccccc3n2)cc1` gave Pf growth 48h 1.17µM*, AmpC detergent 0.4%, AmpC inh no detg inconclusive, HCV inhibitor inconclusive, Pf growth 96h 0.738µM* and AMA1-RON2 inh -3.7%.
For O=C(NCc1cccc(Cl)c1)c1cccn1-c1nnc(N2CCCC2)s1 the results were AmpC detergent -8.3%.
Cc1cc(O)c(C(c2ccc(F)cc2)N2CCCCC2)c(=O)n1Cc1ccco1 (centres undefined) was read as AmpC detergent -1.4%.
`CCCCN1CC(c2nc3ccccc3n2CCCCOc2cc(C)ccc2C)CC1=O` (centres undefined) gave AmpC detergent -3.0%.
Screening CCOCCCn1c(=N)c(C(=O)NCCN2CCOCC2)cc2c(=O)n3cccc(C)c3nc21 returned Pf growth 48h 10.0%, AmpC detergent 1.9%, AmpC inh no detg -9.9%, HCV inhibitor -29.3%, Pf growth 96h 1.47µM* and AMA1-RON2 inh 0.2%.
`C=CCC1(C#N)C(SC)=NC2=C(C(=O)CC(C)(C)C2)C1c1ccc(Br)cc1` (centres undefined) gave Pf growth 48h 2.94µM*, AmpC detergent -20.3%, AmpC inh no detg -9.8%, HCV inhibitor 12.2%, Pf growth 96h inconclusive and AMA1-RON2 inh -17.1%.
Screening COC(=O)c1[nH]c2cc(OC)ccc2c1NC(=O)CN1CCC(C(N)=O)CC1 returned Pf growth 48h 6.0%, AmpC detergent -11.8%, AmpC inh no detg -2.0%, HCV inhibitor 27.5%, Pf growth 96h -11.9% and AMA1-RON2 inh 5.0%.
O=C(Nc1ccc(N2CCN(Cc3ccccc3)CC2)cc1)c1ncn[nH]1 was read as Pf growth 48h 5.86µM*, AmpC detergent inconclusive, AmpC inh no detg -13.6%, HCV inhibitor 7.8% and AMA1-RON2 inh 51.2%.
CCCSc1ncnc2c1c(-c1ccccc1)cn2-c1ccccc1OC was read as AmpC detergent 3.9%.
For COc1ccc(-c2nc3c(c(=O)[nH]c(=O)n3Cc3ccccc3)n2C)cc1 the results were Pf growth 48h 5.2%, AmpC detergent -5.7%, AmpC inh no detg 6.5%, HCV inhibitor -0.7% and AMA1-RON2 inh -2.5%.
CC(=O)C1=NN(c2ccccc2)C(c2cccs2)N1c1ccccc1 (centres undefined) was read as AmpC detergent -14.5%, AmpC inh no detg -48.5% and Pf growth 96h 4.65µM*.
`Cc1cc(=O)n(Cc2c(F)cccc2Cl)c2c1c(C)nn2C` gave AmpC detergent 0.6%.
Screening CCOc1ccccc1NC(=O)c1ccc2c(c1)CCCN2S(C)(=O)=O returned AmpC detergent 19.3%.
Screening Cc1ccc(NC(=O)C2CCCN2S(=O)(=O)c2cccc3nsnc23)c(Br)c1 (centres undefined) returned AmpC detergent -0.7%.
`O=C(CCl)Nc1cc(-c2ccccc2)nn1-c1ccccc1` gave AmpC detergent 4.6%, AmpC inh no detg -18.8%, HCV inhibitor 14.1µM*, Pf growth 96h 6.57µM* and AMA1-RON2 inh 0.0%.
Screening O=C1/C(=C/c2ccccn2)COc2ccccc21 returned Pf growth 48h 48.1%, AmpC detergent -9.2%, AmpC inh no detg -0.5%, HCV inhibitor 19.6%, Pf growth 96h -4.0% and AMA1-RON2 inh -3.0%.
`COc1cc([C@@H]2[C@H]3CNCC=C3C(C#N)=C(N)C2(C#N)C#N)ccc1OC(C)C` gave Pf growth 48h 13.1µM*, AmpC detergent -7.4%, AmpC inh no detg 20.1%, HCV inhibitor inconclusive, Pf growth 96h -11.7% and AMA1-RON2 inh -1.5%.
CC(=O)c1cccc(NC(=O)N2CCCC2C(=O)Nc2ccccc2C)c1 (centres undefined) was read as Pf growth 48h 8.2%, AmpC detergent 5.2%, AmpC inh no detg -8.1%, HCV inhibitor 1.7%, Pf growth 96h inconclusive and AMA1-RON2 inh -6.3%.
For Cc1ccccc1OCC(=O)N/N=C/c1cccc(Oc2ccc([N+](=O)[O-])cc2[N+](=O)[O-])c1 the results were Pf growth 48h -22.5%, AmpC detergent -13.1%, AmpC inh no detg -30.0%, HCV inhibitor 11.2µM*, Pf growth 96h 1.31µM* and AMA1-RON2 inh -6.3%.
